In the library only some 2.2% were active in any assay of this set; here they are far more common.
Giardia FBPA inh – inhibitors of Giardia lamblia fructose-1,6-bisphosphate aldolase; A8B2U2; purified Giardia FBPA; Potency, µM (series often up to 59.6 µM), inactives show at the highest dose activity, negative = inhibition, hits mostly inhibitors; hit rate 0.71% among 290,000; active means well fitted inhibition curve with a large enough effect; inconclusive means small, poorly fitted or top-dose-only effect, or effect the other way; further: nearly all actives have a fitted effect of over 55% in size
Target sequence (A8B2U2 whole entry, looked up): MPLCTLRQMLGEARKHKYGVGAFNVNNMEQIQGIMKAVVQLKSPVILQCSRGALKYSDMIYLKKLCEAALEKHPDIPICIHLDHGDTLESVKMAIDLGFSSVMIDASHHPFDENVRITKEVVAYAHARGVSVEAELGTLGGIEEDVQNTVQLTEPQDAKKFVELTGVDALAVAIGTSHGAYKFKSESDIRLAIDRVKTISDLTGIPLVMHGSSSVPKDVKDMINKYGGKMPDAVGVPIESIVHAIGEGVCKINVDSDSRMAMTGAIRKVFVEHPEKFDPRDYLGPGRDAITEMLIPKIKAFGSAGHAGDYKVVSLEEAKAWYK
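40 nM FBPA preincubated 10 min at RT with compound (up to 57.5 uM final), then substrate plus GAPDH/TPI/NAD/arsenate coupling and diaphorase/resazurin added. Fluorescence read after 20 min at RT, 525/598 nm.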
VACV mCherry inh – vaccinia inhibition (mCherry reporter); AID 720579; Potency, µM (titrated, usually from 36.5 µM), inactives show at the highest dose activity change, negative = inhibition, usual class: inhibitors; hit rate 0.63% among 310,000; Vaccinia virus mCherry reporter infection, fluorescence; calls by dose curve; tested in A549 cells; further: nearly all actives have a fitted effect of over 35% in size
Vaccinia Venus – inhibitors of vaccinia virus (Venus reporter); hit rate 0.46% among 330,000; Vaccinia virus Venus reporter expression, fluorescence; AID 720580; Potency, µM (doses to about 36.5 µM), inactives show at the top dose activity change, negative = inhibition, actives largely listed as inhibitors; calls by dose curve; tested in A549 cells; further: nearly all actives have a fitted effect of over 30% in size
FMDV inh – antivirals against foot and mouth disease virus; FMDV antiviral cell-based qHTS; Potency, µM (top dose mostly 57.9 µM), for inactives: at the top dose activity change, negative = inhibition, most hits filed as inhibitors; hit rate 1.2% among 410,000; calls by dose curve; tested in HEK293T cells; further: read-out not given here; nearly all actives have a fitted effect of over 45% in size
* = called active by the depositor; i = inactive; ? = inconclusive; / = no result given; [ ] = dose if it differs, or a comment. On the % scale 0 is the no-effect control and ±100 the full control effect; potency means the concentration at half of the fitted maximal effect.

SMILES | Giardia FBPA inh | VACV mCherry inh | Vaccinia Venus | FMDV inh
Cc1ccc(S(=O)(=O)/N=C2\C=C(NS(=O)(=O)c3ccccc3)C(=O)c3ccccc32)c(C)c1 | / | ? | 11.6% | 34.5%
C=C1CCC[C@]2(C)C[C@H]3OC(=O)C(CNC(C)(CO)CO)[C@H]3CC12 (some centres not stated) | 5.7% | 7.94µM* | ? | -21.1%
CNc1ccc(Br)cc(C(=O)/C=C/c2ccc(OC)cc2)c1=O | ? | i | -6.1% | 15.8µM*
CC1=NOC(=O)/C1=C\c1ccc(-c2cc(Cl)ccc2Cl)o1 | -20.5% | i | 0.0% | 10µM*
N#Cc1c(C(F)(F)F)cc(=O)n2c1[nH]c1ccccc12 | -14.8% | 10µM* | ? | -5.9%
Cc1nc2ncccn2c1-c1csc(NCc2ccco2)n1 | ? | -12.4% | -20.4% | 35.5µM*
FC(F)(F)c1nc(N2CCCC2)ncc1-c1nnnn1-c1ccccc1 | -0.2% | / | / | 17.8µM*
COc1cc2nc(N(C)C)c(CNCc3cccc4ccccc34)cc2c(OC)c1OC | / | i | -3.8% | -24.1%
C#CCOCCOCCOCCNc1nc(N2CCN(C(=O)CCCCCCCCCCNC(=O)[C@H]([C@@H](C)CC)n3cc(CCCCCN)nn3)CC2)nc(N2CCN(C(=O)CCCCCCCCCCNC(=O)[C@H](CO)n3cc(CCCCCN)nn3)CC2)n1 | / | ? | 10µM* | -2.1%
CCCCn1c(N2CCC(Cc3ccccc3)CC2)nc2c1c(=O)[nH]c(=O)n2C | -4.2% | / | ? | 28.2µM*
O=C(Nc1nnc(-c2ccccc2Cl)o1)c1ccc(S(=O)(=O)N2CCCCCC2)cc1 | ? | -17.6% | -27.7% | -24.9%
Cc1cnc(NC(=O)CCCc2nc3ccccc3s2)s1 | -0.4% | / | 5.62µM* | 13.2%
O=C(Nc1cccc(NC(=O)c2ccc([N+](=O)[O-])o2)c1)c1ccco1 | -5.5% | 12.6µM* | ? | 27.1%
CCn1c(/C=C2\C(=O)N(C)c3ccccc32)nc2ccccc2c1=O | -1.1% | -18.5% | -15.0% | -15.0%
O=C(O)c1ccc(COc2ccc3ccccc3c2)o1 | ? | / | / | -7.0%
O=C(NCC1Cc2cc(F)cc(-c3cnccn3)c2O1)c1cccc(-c2ccccc2F)c1 (configuration not stated) | / | i | -13.2% | 0.0%
Cc1cc(C(=O)Nc2ccccc2-c2nc(CNC(=O)c3ccc(F)cc3F)c(C)o2)c(C)o1 | / | -5.3% | 1.2% | -2.4%
N=c1c2c(-c3ccccc3)c(-c3ccccc3)n(Cc3ccco3)c2ncn1Cc1ccco1 | 6.1% | / | 11.2µM* | 25.1µM*
O=C(Nc1ccncc1)c1ccc2c(c1)C(=O)N(C1CCCCC1)C2=O | 0.1% | ? | ? | 14.1µM*
c1csc(Cc2nn3c(-c4n[nH]c5c4CCC5)nnc3s2)c1 | -13.9% | ? | -18.9% | -4.6%
CC(C)/C=C1\CC/C(=C\c2cccnc2)C1=O | -10.6% | / | / | 28.2µM*
C#CCn1c(=NC(=O)c2ccc(S(=O)(=O)N3CCc4ccccc4C3)cc2)sc2cc(S(N)(=O)=O)ccc21 | -4.6% | 6.31µM* | 7.94µM* | -19.0%
COc1cc(NC(=O)Cn2ncc(Cl)c(Cl)c2=O)c(C)cc1[N+](=O)[O-] | -0.5% | ? | ? | 12.6µM*
Cc1cccnc1NCc1ccc(O)c2ncccc12 | ? | 14.1µM* | ? | -28.4%
CN1CCN(C(=O)CCN2C(=O)/C(=C\c3ccccc3F)SC2=S)CC1 | -0.1% | / | / | -17.1%
SMILES | Giardia FBPA inh | VACV mCherry inh | Vaccinia Venus | FMDV inh
CC(C)OCC(O)CN1CCN(CCN2C(=O)c3cccc4cccc(c34)C2=O)CC1 (configuration not stated) | ? | / | / | -17.7%
O=C(O)c1ccc(N=NNc2cccc([N+](=O)[O-])c2)cc1 | 14.8% | ? | 2.2% | -18.6%
CCC[N+](C)(C)c1ccc(/C=C/c2ccnc3ccccc23)cc1 | / | i | i | /
Cc1cc(C)c(NC(=O)CSc2nc(COc3ccccc3)nc3ccccc23)c(C)c1 | -6.9% | 11.2µM* | ? | /
COc1ccccc1C1CN(Cc2cnn(C)c2)Cc2ccccc2O1 (configuration not stated) | / | -8.7% | 0.3% | 1.7%
C[C@H]1CCCCO[C@H](CN(C)CC2CCCCC2)[C@@H](C)CN([C@@H](C)CO)C(=O)c2cc(NS(=O)(=O)c3ccccc3)ccc2O1 | / | -5.7% | ? | -2.0%
Cc1ccc2cc(CNC(C)CO)c(N3CCC(O)CC3)nc2c1 (configuration not stated) | / | 6.5% | 25.1% | 9.7%
CCOc1cccc(=NC2CCCCC2)c2c(C)n(C)c(C)c12 | -10.1% | 20µM* | ? | 11.2µM*
COc1ccc(C(=O)Nc2ccc3ncccc3c2)cc1 | 1.7% | i | -10.2% | -57.8%
Cc1cc(C)nc(SCc2ccc(C(=O)N/N=C/c3ccc(C(=O)O)cc3)cc2)n1 | -8.2% | -9.2% | -15.0% | -4.4%
Cc1cc(C)cc(NS(=O)(=O)c2ccc3c(c2)c(=O)n(C)c(=O)n3C)c1 | 0.2% | 5.62µM* | 5.01µM* | /
O=C1c2ccccc2C(=O)N1CCc1nc2ccccc2c(=O)n1Cc1ccco1 | 6.6% | / | -8.1% | 28.2µM*
CSC(=S)NN=C(C)c1cccc(C)n1 | / | ? | ? | 5.3%
COc1cc(NC(=O)COc2cccc3c2OC(C)(C)C3)cc(OC)c1OC | / | / | / | 22.4µM*
COc1cc(/C=C2/NC(=O)N(Cc3ccccc3F)C2=O)cc(OC)c1O | -24.5% | 5.01µM* | -1.2% | -7.6%
C=CC[C@]12C=C(OC)C(=O)C(OC)=C1O[C@@H](c1ccc3c(c1)OCO3)[C@H]2C | / | -9.4% | -2.7% | -17.5%
O=C(Cc1cscn1)N1CCOc2ccc(CN3CCN(c4ccccn4)CC3)cc2C1 | / | -9.5% | -2.3% | -4.8%
COc1ccccc1CN(Cc1cc2cc(C)ccc2[nH]c1=O)Cc1nnnn1Cc1ccco1 | 9.1% | / | ? | ?
NC(=S)N=Nc1c(O)n(CCCl)c2ccc(Cl)cc12 | -6.9% | 2.24µM* | ? | ?
O=C(c1ccc([N+](=O)[O-])cc1)N1CCOC12CCN(c1ncc(C(F)(F)F)cc1Cl)CC2 | -3.8% | -4.7%[1.46 µM] | -3.8% | ?
O=C(CN1C(=O)c2ccccc2C1=O)NCC1Cc2cccc(-c3ncccn3)c2O1 (configuration not stated) | / | -15.3% | -12.9% | 2.9%
O=C(CSc1nnc(-c2ccccc2)o1)N1CCCC1 | 6.5% | i | -7.0% | 54.4%
COc1cccc(CNC(=O)c2c(OC)cc(=O)n3c2CCN(C(=O)c2ccccc2Cl)CC3)c1 | / | i | -7.7% | -8.1%
Cc1[nH]nc2c1C(c1ccc(F)cc1)C(C#N)=C(N)O2 (configuration not stated) | 2.4% | -10.6% | -3.7% | ?
